PubChem BioAssay AID1159580 (chemical genetic matrix, 2015)
“And” between values parts separate entries of the source, which are not always exact repeats. Equal entries are not always repeated. Out of some 5,500 compounds screened, about 2,000 (36%) were called active. Not shown: some 18% with an inconclusive outcome. Cut-off read from the data, not from the text of the source: active = normalized growth mostly below about 0.91 (no sharp cut-off); inconclusive = no clear call, values can overlap the other calls; inactive = mostly above about 0.92. This is one part of the list.

Assay: chemical genetic growth profiling, strain panel (AID 1159580);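 note: tested at 20 µM; growth read once vehicle control cultures reached saturation at 30 °C; 1 = growth at the plate median or of vehicle wells; lower values mean less growth of the strain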
Conditions: S. cerevisiae deletion strains, growth OD

For `O=C(O)/C=C/C=C/c1ccccc1`, the normalized growth (locus YAL021C, strain ccr4, stronger effect = lower value) was 0.827 (active), the normalized growth (locus YAL026C, strain drs2, stronger effect = lower value) was 0.783 (active) and the normalized growth (locus YAL030W, strain snc1, stronger effect = lower value) was 0.826 (active). For the same compound, the normalized growth (locus YBL061C, strain skt5, stronger effect = lower value) was 0.826 (active), the normalized growth (locus YBR009C, strain hhf1, stronger effect = lower value) was 0.83 (active) and the normalized growth (locus YBR021W, strain FUR4, stronger effect = lower value) was 0.862 (inactive). The normalized growth (locus YBR023C, strain chs3, stronger effect = lower value) was 0.811 (active), the normalized growth (locus YBR171W, strain sec66, stronger effect = lower value) was 0.83 (active) and the normalized growth (locus YBR229C, strain ROT2, stronger effect = lower value) was 0.983 (inactive). The normalized growth (locus YBR231C, strain swc5, stronger effect = lower value) was 0.804 (active), the normalized growth (locus YBR279W, strain paf1, stronger effect = lower value) was 0.833 (active) and the normalized growth (locus YCL011C, strain gbp2, stronger effect = lower value) was 0.814 (active). The normalized growth (locus YCL016C, strain dcc1, stronger effect = lower value) was 0.836 (active), the normalized growth (locus YCL029C, strain bik1, stronger effect = lower value) was 0.952 (inactive) and the normalized growth (locus YCL069W, strain vba3, stronger effect = lower value) was 0.789 (active). For the same compound, the normalized growth (locus YCR088W, strain abp1, stronger effect = lower value) was 0.764 (active), the normalized growth (locus YDL005C, strain med2, stronger effect = lower value) was 0.875 (active) and the normalized growth (locus YDL035C, strain GPR1, stronger effect = lower value) was 0.964 (inactive). The normalized growth (locus YDL040C, strain nat1, stronger effect = lower value) was 0.861 (active), the normalized growth (locus YDL074C, strain BRE1, stronger effect = lower value) was 0.924 (inactive) and the normalized growth (locus YDL101C, strain DUN1, stronger effect = lower value) was 0.979 (inactive). For the same compound, the normalized growth (locus YDL134C, strain PPH21, stronger effect = lower value) was 0.97 (inactive), the normalized growth (locus YDL185W, strain tfp1, stronger effect = lower value) was 0.818 (active) and the normalized growth (locus YDL192W, strain arf1, stronger effect = lower value) was 0.922 (inactive). For the same compound, the normalized growth (locus YDR001C, strain nth1, stronger effect = lower value) was 0.793 (active), the normalized growth (locus YDR069C, strain doa4, stronger effect = lower value) was 0.863 (active) and the normalized growth (locus YDR101C, strain arx1, stronger effect = lower value) was 0.938 (inactive). The normalized growth (locus YDR137W, strain rgp1, stronger effect = lower value) was 0.539 (active), the normalized growth (locus YDR150W, strain NUM1, stronger effect = lower value) was 0.966 (inactive) and the normalized growth (locus YDR159W, strain sac3, stronger effect = lower value) was 0.596 (active). The normalized growth (locus YDR162C, strain NBP2, stronger effect = lower value) was 0.943 (inactive), the normalized growth (locus YDR195W, strain ref2) was 1.01 (inactive) and the normalized growth (locus YDR297W, strain sur2, stronger effect = lower value) was 0.816 (active). For the same compound, the normalized growth (locus YDR318W, strain mcm21, stronger effect = lower value) was 0.91 (active), the normalized growth (locus YDR334W, strain swr1, stronger effect = lower value) was 0.746 (active) and the normalized growth (locus YDR335W, strain msn5, stronger effect = lower value) was 0.766 (active). For the same compound, the normalized growth (locus YDR388W, stronger effect = lower value) was 0.931 (inactive), the normalized growth (locus YDR392W, strain spt3, stronger effect = lower value) was 0.624 (active) and the normalized growth (locus YDR502C, strain sam2, stronger effect = lower value) was 0.914 (active). For the same compound, the normalized growth (locus YEL003W, strain gim4, stronger effect = lower value) was 0.836 (active), the normalized growth (locus YEL037C, strain rad23, stronger effect = lower value) was 0.816 (active) and the normalized growth (locus YEL061C, strain CIN8 (second series), stronger effect = lower value) was 0.763 (active). The normalized growth (locus YEL061C, strain CIN8, stronger effect = lower value) was 0.977 (inactive), the normalized growth (locus YER015W, strain faa2, stronger effect = lower value) was 0.866 (active) and the normalized growth (locus YER016W, strain bim1, stronger effect = lower value) was 0.816 (active). For the same compound, the normalized growth (locus YER110C, stronger effect = lower value) was 0.887 (active), the normalized growth (locus YER111C, strain swi4, stronger effect = lower value) was 0.774 (active) and the normalized growth (locus YER155C, strain BEM2 (second series), stronger effect = lower value) was 0.636 (active). The normalized growth (locus YER155C, strain BEM2, stronger effect = lower value) was 0.899 (active), the normalized growth (locus YER167W, strain BCK2, stronger effect = lower value) was 0.974 (inactive) and the normalized growth (locus YFR010W, strain ubp6, stronger effect = lower value) was 0.803 (active). The normalized growth (locus YGL078C, strain dbp3, stronger effect = lower value) was 0.806 (active), the normalized growth (locus YGL086W, strain mad1, stronger effect = lower value) was 0.927 (active) and the normalized growth (locus YGL167C, strain pmr1, stronger effect = lower value) was 0.837 (active). The normalized growth (locus YGL173C, strain kem1, stronger effect = lower value) was 0.804 (active), the normalized growth (locus YGL227W, strain vid30, stronger effect = lower value) was 0.761 (active) and the normalized growth (locus YGL240W, strain doc1, stronger effect = lower value) was 0.629 (active). The normalized growth (locus YGL248W, strain PDE1, stronger effect = lower value) was 0.973 (inactive), the normalized growth (locus YGL253W, strain hxk2, stronger effect = lower value) was 0.772 (active) and the normalized growth (locus YGR135W, strain pre9, stronger effect = lower value) was 0.916 (inactive). For the same compound, the normalized growth (locus YGR229C, strain SMI1, stronger effect = lower value) was 0.993 (inactive), the normalized growth (locus YGR252W, strain gcn5, stronger effect = lower value) was 0.727 (active) and the normalized growth (locus YHR013C, strain ard1, stronger effect = lower value) was 0.767 (active). For the same compound, the normalized growth (locus YHR027C, strain rpn1, stronger effect = lower value) was 0.87 (active), the normalized growth (locus YHR030C, strain SLT2, stronger effect = lower value) was 0.967 (inactive) and 0.21 (active) and the normalized growth (locus YHR079C, strain IRE1 (second series), stronger effect = lower value) was 0.927 (inactive). The normalized growth (locus YHR079C, strain IRE1, stronger effect = lower value) was 0.238 (active), the normalized growth (locus YHR094C, strain hxt1, stronger effect = lower value) was 0.917 (active) and the normalized growth (locus YHR129C, strain ARP1, stronger effect = lower value) was 0.96 (inactive). For the same compound, the normalized growth (locus YHR142W, strain chs7, stronger effect = lower value) was 0.713 (active), the normalized growth (locus YHR200W, strain rpn10, stronger effect = lower value) was 0.949 (inactive) and the normalized growth (locus YIL066C, strain RNR3, stronger effect = lower value) was 0.996 (inactive). The normalized growth (locus YIL073C, strain SPO22, stronger effect = lower value) was 1.05 (inactive), the normalized growth (locus YIL125W, strain kgd1, stronger effect = lower value) was 0.786 (active) and the normalized growth (locus YIR030C, strain dcg1, stronger effect = lower value) was 0.914 (active). For the same compound, the normalized growth (locus YJL092W, strain hpr5, stronger effect = lower value) was 0.79 (active), the normalized growth (locus YJL095W, strain BCK1 (second series), stronger effect = lower value) was 0.847 (active) and the normalized growth (locus YJL095W, strain BCK1, stronger effect = lower value) was 0.985 (inactive) and 0.23 (active). The normalized growth (locus YJL115W, strain asf1, stronger effect = lower value) was 0.762 (active), the normalized growth (locus YJL129C, strain trk1, stronger effect = lower value) was 0.629 (active) and the normalized growth (locus YJL134W, strain LCB3, stronger effect = lower value) was 0.975 (inactive). The normalized growth (locus YJL154C, strain vps35, stronger effect = lower value) was 0.808 (active), the normalized growth (locus YJL164C, strain tpk1, stronger effect = lower value) was 0.8 (active) and the normalized growth (locus YJL166W, strain qcr8, stronger effect = lower value) was 0.813 (active). For the same compound, the normalized growth (locus YJL168C, strain set2, stronger effect = lower value) was 0.929 (active), the normalized growth (locus YJL187C, strain SWE1 (second series), stronger effect = lower value) was 0.975 (inactive) and the normalized growth (locus YJL187C, strain SWE1, stronger effect = lower value) was 0.825 (active). For the same compound, the normalized growth (locus YJR043C, strain POL32, stronger effect = lower value) was 0.968 (inactive).
